Most compounds without a hit are left out; they make up all but 17% or so of the library.
TDP1 cell noCPT – qHTS for Inhibitors of human tyrosyl-DNA phosphodiesterase 1 (TDP1): qHTS in cells in absence of CPT; hit rate 15% among 420,000; DT40 Tdp1-/- hTDP1 cells, no CPT, ATP luminescence, 48 h; Potency, µM (doses to about 46.2 µM), inactives show at the top dose activity change, negative = growth inhibition, actives largely listed as inhibitors; AID 686978, 2013; note: % is set by controls: 0 for no effect and ±100 for the full control effect; nearly all actives have a fitted effect of over 55% in size
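Compound effects on proliferation are scored in DT40 Tdp1-/-;hTDP1 cells in the absence of CPT. ATP levels (CellTiter-Glo luminescence) are recorded after a ≥48 hr, 37 °C incubation.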
DT40 TDP1 CPT – DT40-hTDP1 cell growth loss with CPT; chicken DT40 Tdp1-/-;hTDP1 cells + 20 nM CPT, ATP luminescence, 48 h; Potency, µM (doses to about 46.2 µM), for inactives: at the highest dose activity change, negative = growth inhibition, actives largely listed as inhibitors; hit rate 12% among 420,000; AID 686979; note: % is set by controls: 0 for no effect and ±100 for the full control effect; nearly all actives have a fitted effect of over 55% in size
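Chicken DT40 Tdp1-/- cells complemented with human TDP1, 400 cells/well, exposed to compounds plus 20 nM camptothecin for at least 48 h at 37 C; viability read as ATP content by CellTiter-Glo luminescence.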
HT1080 IDH1KD tx – kills HT-1080 cells with IDH1 knockdown; HT-1080 IDH1 knockdown viability, ATP luminescence, 48 h; Potency, µM (top dose mostly 46.1 µM), without a hit: at the highest dose activity, negative = toxicity, actives largely listed as cytotoxic; hit rate 2% among 360,000;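 note: 0% = DMSO wells and -100% = cell-free medium wells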
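Cytotoxicity counter-line: IDH1KD HT-1080, 48 h, CellTiter-Glo. Curves classed by r2, magnitude and activity.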
HT1080-NT tox – kills 2HG-producing HT-1080-NT fibrosarcoma cells; hit rate 1.6% among 360,000; HT-1080-NT fibrosarcoma viability, CellTiter-Glo ATP luminescence, 48 h; Potency, µM (titrated, usually from 46.1 µM), for inactives: at the top dose activity, negative = less viability, usual class: cytotoxic;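 note: NT is the 2HG producing partner of a matched IDH1 knockdown line; 0% = DMSO-treated cells and -100% = media-only wells without cells; nearly all actives have a fitted effect of over 55% in size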
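A 48-hour cytotoxicity screen used HT-1080-NT cells plated 2 hours before compound delivery. ATP-based CellTiter-Glo luminescence measured viability, normalized to DMSO and no-cell controls.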
TGFb SMAD3 inh – inhibitors of TGF-b signaling | HepG2 CAGA-GFP TGF-b/SMAD3 reporter, GFP fluorescence, 18 h; TGF-beta stimulated, 500 pg/mL final | hit rate 1.2% among 410,000 | Potency, µM (top dose mostly 46.1 µM), for the others: at the highest dose activity, negative = inhibition, hits mostly inhibitors; note: % is set by controls: 0 for no effect and ±100 for the full control effect; nearly all actives have a fitted effect of over 65% in size
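Inhibition was scored as loss of TGF-beta-induced (500 pg/mL final, 18 hours, 37 degrees C) GFP in HEPG2 cells carrying a CAGA-GFP reporter, in DMEM with 1% FBS. Well GFP was summed per cell; Activity was normalised to unstimulated and stimulated DMSO wells, then concentration-response fitting.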
HepG2 viability – counter-screen for TGF-b inhibitors: cytotoxicity in HepG2 cells | hit rate 0.76% among 410,000 | HepG2 CAGA-GFP viability, ATP luminescence, 18 h | AID 588856 | Potency, µM (highest dose often 46.1 µM), for the others: at the top dose activity change, negative = cytotoxicity, hits mostly cytotoxic
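HepG2 CAGA-GFP cells (1000/well, DMEM with 1% FBS) received compound, then TGF-beta at 500 pg/mL final, and were incubated 18 hours at 37 degrees C. Viability was read by CellTiter-Glo luminescence. Media-only wells were set as complete cell-killing and DMSO as no toxicity.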
An asterisk follows results filed as active; ? = inconclusive; . = no result shown; ! = a repeat was not active. Calls come from the whole dose curve; as a rule, active = well fitted curve in the direction sought with a large enough effect; inconclusive = small, poorly fitted or top-dose-only effect, or another doubt; inactive = no such curve, though single readings can be large; an effect the other way counts as inactive or inconclusive. Potency is the fitted concentration of half-maximal effect.

SMILES	TDP1 cell noCPT	DT40 TDP1 CPT	HT1080 IDH1KD tx	HT1080-NT tox	TGFb SMAD3 inh	HepG2 viability
O=C1/C(=C/c2cccc([N+](=O)[O-])c2)CCc2ccccc21	15µM*	?	?	?	?	-38%
Cc1ccc(CSCCNC(=O)CN(c2cccc(C)c2C)S(=O)(=O)c2ccccc2)cc1	?	?	.	.	6%	-34%
O=C(CCc1nnc(COc2ccccc2)o1)NCc1ccc(Cl)s1	-18%	-22%	-4%	2%	7%	9%
CCS(=O)(=O)c1ccc(O)c(Nc2cc(C)nc(SC)n2)c1	?	?	.	.	-2%	-11%
CCc1nc2ccc(C(=O)NCCOc3ccc(OC)cc3)cn2c1N(C)C(=O)COc1ccccc1	4%	?	0%	4%	-1%	-10%
CCn1c2ccc(C)cc2c2nnc(SCCN3CCCCC3)nc21	16µM*	?	23µM*	?	-7%	-22%
Cc1cccc(-c2sc(Nc3ccccc3)n[n+]2-c2ccccc2)c1	?	?	-12%	-6%	-15%	-15%
Cc1cc(C)cc(C(=O)NC(CC(N)=O)c2ccc(NC3CCCCCC3)c([N+](=O)[O-])c2)c1 (centres undefined)	?	?	3%	7%	-5%	-15%
O=C(NCc1ccco1)c1ccc2c(c1)N(Cc1c(F)cccc1Cl)C(=O)c1ccccc1S2	16µM*	?	.	.	?	-2%
S=c1[nH]nc(-c2ccc(Br)cc2)n1Cc1ccccc1	?	?	-7%	9%	5%	-6%
CCCSc1ccc([C@@H]2[C@@H]3C(=O)N(CC)C(=O)[C@@H]3[C@]3(C(=O)OC)CCCCN23)cc1OC	23µM*	16µM*	8%	29%	-16%	-20%
CCOc1cccc2sc(N(CCN(C)C)C(=O)c3ccc(Br)s3)nc12	-15%	6%	-8%	-9%	-1%	-26%
O=C(NC1(C(F)(F)F)NC(=O)N(c2ccc(F)cc2)C1=O)c1cccs1 (centres undefined)	-22%	7%	9%	7%	-1%	2%
CC(=C/c1ccccc1)/C=N/n1c(-c2ccncc2)n[nH]c1=S	16µM*	?	13%	5%	25%	0%
CCOC(=O)c1noc2ncn(CC(=O)Nc3cccc(C(F)(F)F)c3)c(=O)c12	.	.	.	.	-1%	-34%
CCC1(c2ccc(Cl)cc2)NC(=O)N(CC(=O)NC2CCCCCC2)C1=O (centres undefined)	23µM*	?	-10%	1%	-17%	-16%
Cc1cc(C(=O)N[C@H](c2ccccc2)[C@@]2(C)C[C@@H]2[C@@H](C)C(=O)Nc2ccc3ccccc3c2)no1	26µM*	?	-2%	-4%	?	-14%
CCOC(=O)C1(Cc2cccc(Cl)c2)CCCN(C(=O)c2ccnn2C)C1 (centres undefined)	?	15µM*	-1%	1%	-11%	-21%
CCN(CC)C(=O)C1CCN(S(=O)(=O)c2ccc3oc4ccccc4c3c2)CC1	16µM*	21µM*	-4%	-7%	-21%	-4%
O=C(Cn1c(=O)n(-c2cccc(Cl)c2)c(=O)c2sc3ccccc3c21)NC1CCCCC1	?	23µM*	.	.	-11%	-1%
CCn1c(SCC(=O)c2c[nH]c3ccccc23)nnc1-c1cccs1	5.8µM*	?	?	?	9%	9%
CC1(c2ccc(OC(F)F)cc2)NC(=O)N(CC(=O)Nc2ccc(N3CCCCC3)cc2)C1=O (centres undefined)	?	?	-3%	-5%	-10%	-7%
O=S(=O)(NCCc1csc2nc(-c3ccccc3)nn12)c1cccs1	16µM*	?	.	.	?	-22%
O=C(CSc1cn(CCNC(=O)c2cccc(C(F)(F)F)c2)c2ccccc12)Nc1ccc2c(c1)OCCO2	?	23µM*	.	.	?	-31%
Cc1cc(C)c(NC(=O)Cn2c(=O)n(Cc3ccc(C(=O)NCc4ccco4)cc3)c(=O)c3sccc32)c(C)c1	-47%	?	.	.	10µM*	-84%
SMILES	TDP1 cell noCPT	DT40 TDP1 CPT	HT1080 IDH1KD tx	HT1080-NT tox	TGFb SMAD3 inh	HepG2 viability
COC(=O)c1ccccc1NC(=O)C12CCC(C)(C(=O)O1)C2(C)C (centres undefined)	-16%	-1%	-23%	0%	9%	-1%
COc1ccc(CN2CCC(C(=O)Nc3ccc(Oc4ccccc4)nc3)CC2)cc1F	18µM*	21µM*	-1%	0%	0%	-26%
COc1ccc(CNC(=O)CC23CC4CC(CC(C4)C2)C3)cc1OC	-24%	?	-1%	1%	-24%	-5%
Cc1ccc2nc3n(c(=O)c2c1)-c1cc2ccccc2cc1C(=O)NC3CC(C)C (centres undefined)	16µM*	16µM*	13%	8%	12%	2%
COc1ccccc1OCc1ccc(C(=O)NCC(C)C)o1	-23%	23%	0%	-4%	-5%	-4%
O=C(N/N=C/c1ccc(-c2ccccc2Cl)o1)c1ccccc1	18µM*	15µM*	?	-20%	0%	-30%
CC1=NN2C(=N)/C(=C\c3cc(C)n(-c4ccccc4)c3C)C(=O)N=C2S1	-7%	-12%	6%	6%	0%	9%
CC(C)C[C@H]1CN(CCCC[C@H]2CNC(=O)C(=O)N2CCc2ccccc2)C(=O)C(=O)N1CCC1CCCCC1	-6%	-2%	0%	1%	.	.
COc1ccc(CCNC(=O)c2ccc(COc3ccccc3OC)o2)cc1	12µM*	-19%	-1%	-2%	-14%	-10%
COc1ccc(S(=O)(=O)N2c3ccccc3OCC2CC(=O)O)cc1 (centres undefined)	29µM*	?	?	?	2%	-2%
COc1cc(/C=C2\SC(=O)N(CCNC(=O)c3cnc(C)cn3)C2=O)cc(OC)c1OC	18µM*	?	10%	11%	-34%	-13%
C/C(=N\n1c(C)nc2ccccc2c1=O)c1ccc(N)cc1	18µM*	?	0%	-1%	-20%	-3%

Screening results from PubChem.
